The record followed here is the supplement of paper PMC11634586.

Structures can show the parent of a compound that is named as a salt.

This assay has as its system NCI-H1688. Nature of the assay: inhibition of cell viability relative to untreated control (fraction); higher = stronger growth inhibition, active = 0.5 or more. As to conditions: 30 µM; 24 h. The method in brief:
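After seeding at 3 × 10^3 cells/well in 96-well plates and a 24 h wait, NCI-H1688 small cell lung cancer cells received a natural compound library (TargetMol) at 30 µM for 24 h, kept at 37°C with 5% CO2. Triplicate readings of Cell Counting Kit-8 absorbance at 450 nm measured viability. Each value is the inhibition of cell viability as a fraction, derived from viability normalised to untreated cells.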
On to `C[C@@H]1O[C@@H](O[C@H]2C(=O)c3c(O)cc(O)cc3O[C@@H]2c2ccc(O)c(O)c2)[C@H](O)[C@H](O)[C@H]1O` [Astilbin], for which the “inhibition of cell viability” value was -0.0142 (inactive).

Take `C=CC1=C(C)c2cc3[nH]c(cc4nc(cc5[nH]c(cc1n2)c(C)c5CCC(=O)O)C(CCC(=O)O)=C4C)c(C)c3C=C` [Protoporphyrin IX]: the “inhibition of cell viability” value is 0.863 (active).

As for `CC1=CC(=O)c2ccccc2C1=O` [Menadione], the “inhibition of cell viability” value is 0.979 (active).

For `CC1(C)CC[C@]2(C(=O)O)CC[C@]3(C)C(=CC[C@@H]4[C@@]5(C)CC[C@H](O)C(C)(C)[C@@H]5CC[C@]43C)[C@@H]2C1` [Oleanolic Acid], the “inhibition of cell viability” value was 0.0195 (inactive).

In the case of `CC1CCC2(O)C(C)(C)C3CCC2(C)C1C3` (stereo not drawn) [Patchouli alcohol], the “inhibition of cell viability” value was 0.0152 (inactive).

In the case of `CC(C)=CCC[C@](C)(O[C@@H]1O[C@H](CO)[C@@H](O)[C@H](O)[C@H]1O)[C@H]1CC[C@]2(C)[C@@H]1[C@H](O)C[C@@H]1[C@@]3(C)CC[C@H](O)C(C)(C)[C@@H]3[C@@H](O[C@@H]3O[C@H](CO)[C@@H](O)[C@H](O)[C@H]3O[C@@H]3OC[C@@H](O)[C@H](O)[C@H]3O)C[C@]12C` [Notoginsenoside R1], the “inhibition of cell viability” value was -0.0107 (inactive).

`CC12CCC(CC1=O)C2(C)C` (stereo not drawn) [Camphor]: the “inhibition of cell viability” value was -0.239 (inactive).

Turning to `Cc1cc(O)c2c(c1)C(=O)c1cc(O)cc(O)c1C2=O` [Emodin], the “inhibition of cell viability” value is 0.493 (inactive).

Turning to `O=c1[nH]cnc2c1ncn2[C@@H]1O[C@H](CO)[C@@H](O)[C@H]1O` [Inosine], the “inhibition of cell viability” value is 0.0115 (inactive).

Regarding `CC1(C)CC[C@]2(C(=O)O)[C@H](O)C[C@]3(C)C(=CC[C@@H]4[C@@]5(C)CC[C@H](O)C(C)(C)[C@@H]5CC[C@]43C)[C@H]2C1` [Echinocystic acid], the “inhibition of cell viability” value is 0.139 (inactive).

In the case of `COc1cc(/C=C/C(=O)CC(=O)/C=C/c2ccc(O)c(OC)c2)ccc1O` [Curcumin], the “inhibition of cell viability” value is 0.315 (inactive).

As to `COc1cc2ccc(=O)oc2c(O)c1O` [Fraxetin], the “inhibition of cell viability” value is -0.0287 (inactive).

With `CC[C@H]1OC(=O)C[C@@H](O)[C@H](C)[C@@H](O[C@@H]2O[C@H](C)[C@@H](O[C@H]3C[C@@](C)(O)[C@@H](O)[C@H](C)O3)[C@H](N(C)C)[C@H]2O)[C@@H](CC=O)C[C@@H](C)C(=O)/C=C/C(C)=C/[C@@H]1CO[C@@H]1O[C@H](C)[C@@H](O)[C@@H](OC)[C@H]1OC` [Tylosin], the “inhibition of cell viability” value was 0.0387 (inactive).

Take `CC[C@]1(O)C[C@H]2CN(CCc3c([nH]c4ccccc34)[C@@](C(=O)OC)(c3cc4c(cc3OC)N(C=O)[C@H]3[C@@](O)(C(=O)OC)[C@H](OC(C)=O)[C@]5(CC)C=CCN6CC[C@]43[C@@H]65)C2)C1` [Vincristine sulfate]: the “inhibition of cell viability” value is 0.847 (active).

Turning to `Oc1cc(O)c2c(c1)O[C@H](c1ccc(O)c(O)c1)[C@@H](O)C2` [Cianidanol], the “inhibition of cell viability” value was 0.298 (inactive).

`CCCCCC1C(=O)CCC1CC(=O)OC` (stereo not drawn) [Methyl Dihydrojasmonate;Hedione]: the “inhibition of cell viability” value is -0.235 (inactive).

With `COc1cc(/C=C/C(=O)O)cc(OC)c1OC` [3,4,5-Trimethoxycinnamic acid], the “inhibition of cell viability” value was 0.124 (inactive).

As to `C[C@H](CCC(=O)O)[C@H]1CC[C@H]2[C@@H]3CC[C@@H]4C[C@H](O)CC[C@]4(C)[C@H]3C[C@H](O)[C@]12C` [Deoxycholic acid], the “inhibition of cell viability” value is -0.113 (inactive).

As for `O=C[C@H](NS(=O)(=O)O)[C@@H](O)[C@H](O)[C@H](O)CO` [N-Sulfo-glucosamine sodium salt], the “inhibition of cell viability” value was 0.162 (inactive).

Turning to `N[C@@H](Cc1cc(I)c(Oc2ccc(O)c(I)c2)c(I)c1)C(=O)O` [Lyothyronine], the “inhibition of cell viability” value was 0.0198 (inactive).

`O=c1c(O)c(-c2ccc(O)c(O)c2)oc2cc(O)ccc12` [Fisetin]: the “inhibition of cell viability” value was 0.0255 (inactive).

As to `CC(C)=CCC[C@](C)(O[C@@H]1O[C@H](CO)[C@@H](O)[C@H](O)[C@H]1O)[C@H]1CC[C@]2(C)[C@@H]1[C@H](O)C[C@@H]1[C@@]3(C)CC[C@H](O)C(C)(C)[C@@H]3[C@@H](O[C@@H]3O[C@H](CO)[C@@H](O)[C@H](O)[C@H]3O[C@@H]3O[C@@H](C)[C@H](O)[C@@H](O)[C@H]3O)C[C@]12C` [Ginsenoside Re], the “inhibition of cell viability” value was -0.0285 (inactive).

For the compound `O=C(OC[C@H]1O[C@@H](OC(=O)c2cc(O)c(O)c(OC(=O)c3cc(O)c(O)c(O)c3)c2)[C@H](OC(=O)c2cc(O)c(O)c(OC(=O)c3cc(O)c(O)c(O)c3)c2)[C@@H](OC(=O)c2cc(O)c(O)c(OC(=O)c3cc(O)c(O)c(O)c3)c2)[C@@H]1OC(=O)c1cc(O)c(O)c(OC(=O)c2cc(O)c(O)c(O)c2)c1)c1cc(O)c(O)c(OC(=O)c2cc(O)c(O)c(O)c2)c1` [Glycerite], the “inhibition of cell viability” value is 0.821 (active).

On to `COC1=CC(=O)C[C@@H](C)[C@]12Oc1c(Cl)c(OC)cc(OC)c1C2=O` [Griseofulvin], for which the “inhibition of cell viability” value was 0.615 (active).

As to `CC(C)[C@H](NC(=O)[C@H](CC(=O)O)NC(=O)[C@H](CCCCN)NC(=O)[C@@H](N)CCCN=C(N)N)C(=O)N[C@@H](Cc1ccc(O)cc1)C(=O)O` [Thymopentin], the “inhibition of cell viability” value was 0.0248 (inactive).

Turning to `C[C@@H]1O[C@@H](O[C@@H]2[C@@H](O)[C@H](OCCc3ccc(O)c(O)c3)O[C@H](CO[C@@H]3O[C@H](CO)[C@@H](O)[C@H](O)[C@H]3O)[C@H]2OC(=O)/C=C/c2ccc(O)c(O)c2)[C@H](O)[C@H](O)[C@H]1O` [Echinacoside], the “inhibition of cell viability” value is 0.128 (inactive).

For `COc1ccc(/C=C/C(=O)O)cc1O` [Isoferulic acid], the “inhibition of cell viability” value was -0.0461 (inactive).

As to `Cc1c(C)c2c(c(C)c1O)CC[C@@](C)(CCC[C@H](C)CCC[C@H](C)CCCC(C)C)O2` [Vitamin E], the “inhibition of cell viability” value was -0.243 (inactive).

As for `O=c1c(O[C@@H]2O[C@H](CO)[C@H](O)[C@H](O)[C@H]2O)c(-c2ccc(O)c(O)c2)oc2cc(O)cc(O)c12` [Hyperoside], the “inhibition of cell viability” value is -0.0387 (inactive).

Take `N[C@@H](Cc1ccc(O)c(O)c1)C(=O)O` [Levodopa]: the “inhibition of cell viability” value was 0.167 (inactive).

Turning to `OCc1c[nH]c2ccccc12` [Indole-3-carbinol], the “inhibition of cell viability” value was 0.0235 (inactive).

For `OC[C@@H](O)[C@@H](O)[C@H](O)[C@@H](O)CO` [D-Sorbitol], the “inhibition of cell viability” value was -0.224 (inactive).

On to `CC1(C)[C@@H](O[C@H]2O[C@H](C(=O)O)[C@@H](O)[C@H](O)[C@H]2O[C@@H]2O[C@H](C(=O)O)[C@@H](O)[C@H](O)[C@H]2O)CC[C@]2(C)[C@H]3C(=O)C=C4[C@@H]5C[C@@](C)(C(=O)O)CC[C@]5(C)CC[C@@]4(C)[C@]3(C)CC[C@@H]12` [Glycyrrhizin (Glycyrrhizic Acid)], for which the “inhibition of cell viability” value is -0.0055 (inactive).

For `COc1c2ccoc2cc2oc(=O)ccc12` [Bergapten], the “inhibition of cell viability” value is 0.298 (inactive).

As for `Oc1ccc(CC2NCCc3cc(O)c(O)cc32)cc1` (stereo not drawn) [Demethyl], the “inhibition of cell viability” value was 0.182 (inactive).

On to `Cc1nc(C)c(C)nc1C` [Ligustrazine hydrochloride], for which the “inhibition of cell viability” value is -0.157 (inactive).

Consider `CN[C@@H]1[C@@H](O[C@H]2O[C@H](CO)[C@@H](N)[C@H](O)[C@H]2O)OC2C[C@@H](N)[C@@H](O[C@H]3[C@H](O)[C@@H](O)[C@H](N)C[C@@H]3N)OC2[C@@H]1O` (stereo partly drawn) [Apramycin sulfate], for which the “inhibition of cell viability” value was -0.0456 (inactive).

For `C[C@H]1COC2=C1C(=O)C(=O)c1c2ccc2c1CCCC2(C)C` [Cryptotanshinone], the “inhibition of cell viability” value was 1 (active).
